The target of test [1] is High affinity nerve growth factor receptor (Homo sapiens) (UniProt P04629). The following applies: at 1 µM.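 Note: each value is the mean percent inhibition of TRKA.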
Test [2] has as its target BDNF/NT-3 growth factors receptor (Homo sapiens) (UniProt Q16620). The conditions noted are these: at 0.1 µM.
Test [3] shares this target. The conditions noted are these: at 1 µM.
The target in test [4] is NT-3 growth factor receptor (Homo sapiens) (UniProt Q16288). The following applies: at 0.1 µM.
The target is the same in test [5]. The conditions noted are these: at 1 µM.
The target of test [6] is T1, Tyrosine-protein kinase TXK (Homo sapiens) (UniProt P42681).
T1 sequence (whole entry): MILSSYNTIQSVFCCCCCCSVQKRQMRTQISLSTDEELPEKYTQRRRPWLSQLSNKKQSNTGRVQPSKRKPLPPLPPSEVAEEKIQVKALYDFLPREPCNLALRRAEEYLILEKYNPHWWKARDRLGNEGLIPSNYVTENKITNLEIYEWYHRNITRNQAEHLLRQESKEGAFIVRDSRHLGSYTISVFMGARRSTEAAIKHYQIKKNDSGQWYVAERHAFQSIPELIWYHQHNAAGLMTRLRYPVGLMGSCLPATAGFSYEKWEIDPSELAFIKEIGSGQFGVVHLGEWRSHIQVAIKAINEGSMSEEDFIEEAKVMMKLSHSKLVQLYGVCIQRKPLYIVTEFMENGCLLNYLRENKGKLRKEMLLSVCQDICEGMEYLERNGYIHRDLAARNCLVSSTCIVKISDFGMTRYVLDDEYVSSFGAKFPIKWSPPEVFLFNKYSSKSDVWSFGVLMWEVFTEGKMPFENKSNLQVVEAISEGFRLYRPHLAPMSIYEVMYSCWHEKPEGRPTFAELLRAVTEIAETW
The following applies: at 0.1 µM.

The target of test [7] is T1, Tyrosine-protein kinase TXK (Homo sapiens). The conditions noted are these: at 1 µM.
In test [8] the target is Non-receptor tyrosine-protein kinase TYK2 (Homo sapiens) (UniProt P29597). The conditions noted are these: at 0.1 µM.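 Note: each value is a mean of the inhibition readings.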
Test [9] concerns the target T2, Dual specificity protein kinase TTK (Homo sapiens) (UniProt P33981).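 Note: reported figures are mean TTK inhibition at 1 µM.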
T2 sequence (whole entry): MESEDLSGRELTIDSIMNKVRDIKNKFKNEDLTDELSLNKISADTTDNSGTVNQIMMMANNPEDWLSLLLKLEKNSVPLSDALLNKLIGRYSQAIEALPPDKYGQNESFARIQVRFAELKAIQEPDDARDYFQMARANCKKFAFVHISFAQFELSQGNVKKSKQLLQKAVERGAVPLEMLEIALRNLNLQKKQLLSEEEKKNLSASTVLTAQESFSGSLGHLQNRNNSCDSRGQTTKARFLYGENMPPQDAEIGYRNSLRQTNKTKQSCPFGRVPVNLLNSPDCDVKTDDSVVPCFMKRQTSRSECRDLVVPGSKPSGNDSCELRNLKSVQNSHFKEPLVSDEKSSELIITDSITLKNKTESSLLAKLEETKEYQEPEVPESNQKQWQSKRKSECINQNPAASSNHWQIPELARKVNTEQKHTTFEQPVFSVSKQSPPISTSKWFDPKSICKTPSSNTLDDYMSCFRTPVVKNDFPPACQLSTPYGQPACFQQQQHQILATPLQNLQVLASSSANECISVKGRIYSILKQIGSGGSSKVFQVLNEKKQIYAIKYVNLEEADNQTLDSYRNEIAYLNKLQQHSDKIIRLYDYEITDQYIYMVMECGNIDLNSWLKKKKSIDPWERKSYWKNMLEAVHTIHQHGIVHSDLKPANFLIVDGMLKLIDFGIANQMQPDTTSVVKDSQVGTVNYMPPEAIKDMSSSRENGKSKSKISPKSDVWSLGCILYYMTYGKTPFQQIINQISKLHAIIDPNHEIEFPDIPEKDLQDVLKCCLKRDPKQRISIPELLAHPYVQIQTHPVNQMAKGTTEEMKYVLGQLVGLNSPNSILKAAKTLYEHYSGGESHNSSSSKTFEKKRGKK
The following applies: at 1 µM.

For test [10], the target named is T3, Aurora kinase A (Homo sapiens) (UniProt O14965).
T3 sequence (whole entry): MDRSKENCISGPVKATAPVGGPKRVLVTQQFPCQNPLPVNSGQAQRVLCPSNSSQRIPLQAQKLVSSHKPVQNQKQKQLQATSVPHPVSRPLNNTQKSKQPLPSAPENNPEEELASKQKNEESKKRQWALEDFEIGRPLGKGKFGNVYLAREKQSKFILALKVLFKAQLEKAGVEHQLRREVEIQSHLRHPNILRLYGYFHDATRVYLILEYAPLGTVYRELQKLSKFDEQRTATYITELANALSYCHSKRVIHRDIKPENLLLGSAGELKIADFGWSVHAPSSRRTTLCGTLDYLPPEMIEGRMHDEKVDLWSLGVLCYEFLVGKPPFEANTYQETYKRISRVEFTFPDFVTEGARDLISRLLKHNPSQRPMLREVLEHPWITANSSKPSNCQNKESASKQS
The following applies: at 0.1 µM.

For test [11], the target named is T3, Aurora kinase A (Homo sapiens). The following applies: at 1 µM.
For test [12], the target named is Aurora kinase B (Homo sapiens) (UniProt Q96GD4). The conditions noted are these: at 0.1 µM.
Test [13] has the same target. The following applies: at 1 µM.
Test [14] has as its target T4, Aurora kinase C (Homo sapiens) (UniProt Q9UQB9).
T4 sequence (whole entry): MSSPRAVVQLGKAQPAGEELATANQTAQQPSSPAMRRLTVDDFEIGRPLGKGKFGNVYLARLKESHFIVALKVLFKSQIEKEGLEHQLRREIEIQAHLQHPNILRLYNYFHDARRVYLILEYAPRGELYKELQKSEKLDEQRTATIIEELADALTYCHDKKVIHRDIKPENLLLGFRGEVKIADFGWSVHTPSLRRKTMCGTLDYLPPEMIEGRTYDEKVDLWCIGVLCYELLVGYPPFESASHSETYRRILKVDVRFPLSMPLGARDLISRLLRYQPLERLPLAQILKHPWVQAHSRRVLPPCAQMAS
The conditions noted are these: at 0.1 µM.

Test [15] has as its target T4, Aurora kinase C (Homo sapiens). The conditions noted are these: at 1 µM.
Test [16] addresses Serine/threonine-protein kinase 10 (Homo sapiens) (UniProt O94804). The following applies: at 0.1 µM.
The target is the same in test [17]. The following applies: at 1 µM.
Test [18] addresses T5, Mitogen-activated protein kinase kinase kinase kinase 2 (Homo sapiens) (UniProt Q12851).
T5 sequence (whole entry): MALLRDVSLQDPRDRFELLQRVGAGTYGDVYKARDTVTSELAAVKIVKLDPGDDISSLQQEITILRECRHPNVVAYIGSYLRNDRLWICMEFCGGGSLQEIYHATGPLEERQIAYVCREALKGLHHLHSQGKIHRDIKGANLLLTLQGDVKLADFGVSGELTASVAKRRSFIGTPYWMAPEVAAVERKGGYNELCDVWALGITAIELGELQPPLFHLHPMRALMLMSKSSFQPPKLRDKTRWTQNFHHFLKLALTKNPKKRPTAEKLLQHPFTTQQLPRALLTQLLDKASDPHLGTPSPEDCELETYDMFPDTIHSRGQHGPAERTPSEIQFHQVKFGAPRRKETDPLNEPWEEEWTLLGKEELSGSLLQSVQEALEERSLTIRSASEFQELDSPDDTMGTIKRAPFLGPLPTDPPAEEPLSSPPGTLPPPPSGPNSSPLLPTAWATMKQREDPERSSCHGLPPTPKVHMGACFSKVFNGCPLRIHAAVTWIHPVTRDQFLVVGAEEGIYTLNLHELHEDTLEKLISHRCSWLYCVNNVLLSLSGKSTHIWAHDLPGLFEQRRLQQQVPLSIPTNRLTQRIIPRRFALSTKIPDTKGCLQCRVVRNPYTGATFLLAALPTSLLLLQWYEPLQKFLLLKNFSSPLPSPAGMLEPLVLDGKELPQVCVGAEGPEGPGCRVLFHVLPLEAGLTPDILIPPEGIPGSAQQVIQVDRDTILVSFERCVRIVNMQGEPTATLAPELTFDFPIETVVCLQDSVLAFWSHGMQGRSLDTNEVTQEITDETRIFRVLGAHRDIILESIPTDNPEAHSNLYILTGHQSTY
The conditions noted are these: at 0.1 µM.

In test [19] the target is T5, Mitogen-activated protein kinase kinase kinase kinase 2 (Homo sapiens). The conditions noted are these: at 1 µM.
Test [20] has as its target Mitogen-activated protein kinase kinase kinase kinase 4 (Homo sapiens) (UniProt O95819). The conditions noted are these: at 0.1 µM.

Drawing on ChEMBL document CHEMBL1961873, “Compounds: GSK PKIS; Assays: Nanosyn kinase panel” (2012), this text covers inhibition for 7 molecules.

Sequence of Non-receptor tyrosine-protein kinase TYK2 (Homo sapiens) (P29597 whole entry): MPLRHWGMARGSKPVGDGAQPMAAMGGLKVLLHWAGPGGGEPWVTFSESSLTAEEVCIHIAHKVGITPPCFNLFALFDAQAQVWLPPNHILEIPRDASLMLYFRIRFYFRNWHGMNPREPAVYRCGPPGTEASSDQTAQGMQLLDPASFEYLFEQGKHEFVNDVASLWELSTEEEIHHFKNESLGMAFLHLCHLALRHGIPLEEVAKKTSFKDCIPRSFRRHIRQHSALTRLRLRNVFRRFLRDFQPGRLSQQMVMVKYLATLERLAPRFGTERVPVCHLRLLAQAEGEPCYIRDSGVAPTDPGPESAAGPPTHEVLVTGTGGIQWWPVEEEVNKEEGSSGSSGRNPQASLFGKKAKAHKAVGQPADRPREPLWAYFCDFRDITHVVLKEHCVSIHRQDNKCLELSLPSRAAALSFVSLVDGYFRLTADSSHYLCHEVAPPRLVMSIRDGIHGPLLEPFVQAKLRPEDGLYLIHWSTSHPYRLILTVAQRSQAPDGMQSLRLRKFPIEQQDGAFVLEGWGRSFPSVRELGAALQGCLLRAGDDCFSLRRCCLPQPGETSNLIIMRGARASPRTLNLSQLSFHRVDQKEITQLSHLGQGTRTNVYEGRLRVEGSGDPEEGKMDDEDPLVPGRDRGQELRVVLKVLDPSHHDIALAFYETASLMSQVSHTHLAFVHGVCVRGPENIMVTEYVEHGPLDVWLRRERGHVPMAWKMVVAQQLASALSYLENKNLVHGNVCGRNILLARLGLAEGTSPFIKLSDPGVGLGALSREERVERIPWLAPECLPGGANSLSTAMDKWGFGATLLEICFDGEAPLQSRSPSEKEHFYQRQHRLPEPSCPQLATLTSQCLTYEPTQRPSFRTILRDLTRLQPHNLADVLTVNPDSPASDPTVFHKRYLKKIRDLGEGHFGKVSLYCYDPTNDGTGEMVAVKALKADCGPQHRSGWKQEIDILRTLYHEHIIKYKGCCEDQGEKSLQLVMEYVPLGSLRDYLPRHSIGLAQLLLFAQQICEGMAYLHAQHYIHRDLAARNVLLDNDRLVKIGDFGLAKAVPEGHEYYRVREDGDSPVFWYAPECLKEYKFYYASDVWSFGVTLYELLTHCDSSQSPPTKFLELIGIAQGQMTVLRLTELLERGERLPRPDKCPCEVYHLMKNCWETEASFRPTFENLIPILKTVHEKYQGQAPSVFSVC
Sequence of Aurora kinase B (Homo sapiens) (Q96GD4 whole entry): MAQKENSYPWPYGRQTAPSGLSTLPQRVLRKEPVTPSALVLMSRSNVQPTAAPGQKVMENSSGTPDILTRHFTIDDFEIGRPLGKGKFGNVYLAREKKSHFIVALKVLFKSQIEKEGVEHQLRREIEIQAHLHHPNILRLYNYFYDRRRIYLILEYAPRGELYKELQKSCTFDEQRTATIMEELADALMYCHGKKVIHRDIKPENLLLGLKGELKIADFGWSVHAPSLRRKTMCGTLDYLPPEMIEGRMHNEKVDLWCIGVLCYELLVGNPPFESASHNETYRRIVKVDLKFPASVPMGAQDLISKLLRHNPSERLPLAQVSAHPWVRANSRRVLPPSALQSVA
Sequence of High affinity nerve growth factor receptor (Homo sapiens) (P04629 33-796 limits assumed): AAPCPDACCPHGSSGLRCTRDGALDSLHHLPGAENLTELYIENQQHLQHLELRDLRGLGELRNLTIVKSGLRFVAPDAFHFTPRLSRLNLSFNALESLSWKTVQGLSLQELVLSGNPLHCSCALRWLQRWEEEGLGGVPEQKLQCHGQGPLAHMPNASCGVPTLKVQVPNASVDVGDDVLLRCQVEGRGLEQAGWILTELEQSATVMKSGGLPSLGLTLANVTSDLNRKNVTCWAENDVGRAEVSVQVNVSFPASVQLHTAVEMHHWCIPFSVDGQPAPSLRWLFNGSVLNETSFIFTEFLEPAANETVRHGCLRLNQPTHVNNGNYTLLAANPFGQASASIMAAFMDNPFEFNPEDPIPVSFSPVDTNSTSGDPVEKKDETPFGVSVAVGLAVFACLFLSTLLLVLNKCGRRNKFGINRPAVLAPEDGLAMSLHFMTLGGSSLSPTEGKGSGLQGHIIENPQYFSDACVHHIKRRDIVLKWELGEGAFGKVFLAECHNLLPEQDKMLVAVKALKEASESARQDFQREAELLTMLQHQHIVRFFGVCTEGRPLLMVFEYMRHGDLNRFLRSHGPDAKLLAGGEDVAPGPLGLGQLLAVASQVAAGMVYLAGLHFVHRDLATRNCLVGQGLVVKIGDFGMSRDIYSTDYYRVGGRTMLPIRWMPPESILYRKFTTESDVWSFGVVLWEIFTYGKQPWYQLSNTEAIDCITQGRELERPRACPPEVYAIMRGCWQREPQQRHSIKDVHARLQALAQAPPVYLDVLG
Sequence of Serine/threonine-protein kinase 10 (Homo sapiens) (O94804 whole entry, looked up): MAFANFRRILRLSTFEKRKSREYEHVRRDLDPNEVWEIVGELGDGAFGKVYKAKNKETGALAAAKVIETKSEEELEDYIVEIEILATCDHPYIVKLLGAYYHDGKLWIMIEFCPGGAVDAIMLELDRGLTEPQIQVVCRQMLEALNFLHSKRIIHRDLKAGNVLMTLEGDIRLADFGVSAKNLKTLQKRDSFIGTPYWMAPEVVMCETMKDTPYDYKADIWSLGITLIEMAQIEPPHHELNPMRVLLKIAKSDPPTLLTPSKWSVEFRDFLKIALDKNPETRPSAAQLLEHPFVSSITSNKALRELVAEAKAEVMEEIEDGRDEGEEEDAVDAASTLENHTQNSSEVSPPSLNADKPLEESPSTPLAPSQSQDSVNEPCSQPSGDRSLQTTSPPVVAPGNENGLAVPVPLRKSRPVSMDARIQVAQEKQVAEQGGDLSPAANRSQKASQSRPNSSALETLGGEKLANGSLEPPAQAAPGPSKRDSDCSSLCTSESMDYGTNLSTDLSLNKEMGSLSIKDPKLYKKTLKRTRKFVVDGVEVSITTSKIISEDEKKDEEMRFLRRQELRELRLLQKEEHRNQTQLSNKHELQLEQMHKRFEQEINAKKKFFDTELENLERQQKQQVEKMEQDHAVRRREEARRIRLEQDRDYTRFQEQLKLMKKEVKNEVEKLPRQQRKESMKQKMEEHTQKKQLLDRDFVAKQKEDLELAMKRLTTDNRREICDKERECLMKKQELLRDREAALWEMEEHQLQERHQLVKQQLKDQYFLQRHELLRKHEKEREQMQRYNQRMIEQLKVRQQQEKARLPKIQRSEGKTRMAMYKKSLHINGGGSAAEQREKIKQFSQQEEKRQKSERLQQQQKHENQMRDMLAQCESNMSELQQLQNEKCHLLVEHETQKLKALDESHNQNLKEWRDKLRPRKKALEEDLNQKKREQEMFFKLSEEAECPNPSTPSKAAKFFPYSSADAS
Sequence of Mitogen-activated protein kinase kinase kinase kinase 4 (Homo sapiens) (O95819 2-1239 limits assumed): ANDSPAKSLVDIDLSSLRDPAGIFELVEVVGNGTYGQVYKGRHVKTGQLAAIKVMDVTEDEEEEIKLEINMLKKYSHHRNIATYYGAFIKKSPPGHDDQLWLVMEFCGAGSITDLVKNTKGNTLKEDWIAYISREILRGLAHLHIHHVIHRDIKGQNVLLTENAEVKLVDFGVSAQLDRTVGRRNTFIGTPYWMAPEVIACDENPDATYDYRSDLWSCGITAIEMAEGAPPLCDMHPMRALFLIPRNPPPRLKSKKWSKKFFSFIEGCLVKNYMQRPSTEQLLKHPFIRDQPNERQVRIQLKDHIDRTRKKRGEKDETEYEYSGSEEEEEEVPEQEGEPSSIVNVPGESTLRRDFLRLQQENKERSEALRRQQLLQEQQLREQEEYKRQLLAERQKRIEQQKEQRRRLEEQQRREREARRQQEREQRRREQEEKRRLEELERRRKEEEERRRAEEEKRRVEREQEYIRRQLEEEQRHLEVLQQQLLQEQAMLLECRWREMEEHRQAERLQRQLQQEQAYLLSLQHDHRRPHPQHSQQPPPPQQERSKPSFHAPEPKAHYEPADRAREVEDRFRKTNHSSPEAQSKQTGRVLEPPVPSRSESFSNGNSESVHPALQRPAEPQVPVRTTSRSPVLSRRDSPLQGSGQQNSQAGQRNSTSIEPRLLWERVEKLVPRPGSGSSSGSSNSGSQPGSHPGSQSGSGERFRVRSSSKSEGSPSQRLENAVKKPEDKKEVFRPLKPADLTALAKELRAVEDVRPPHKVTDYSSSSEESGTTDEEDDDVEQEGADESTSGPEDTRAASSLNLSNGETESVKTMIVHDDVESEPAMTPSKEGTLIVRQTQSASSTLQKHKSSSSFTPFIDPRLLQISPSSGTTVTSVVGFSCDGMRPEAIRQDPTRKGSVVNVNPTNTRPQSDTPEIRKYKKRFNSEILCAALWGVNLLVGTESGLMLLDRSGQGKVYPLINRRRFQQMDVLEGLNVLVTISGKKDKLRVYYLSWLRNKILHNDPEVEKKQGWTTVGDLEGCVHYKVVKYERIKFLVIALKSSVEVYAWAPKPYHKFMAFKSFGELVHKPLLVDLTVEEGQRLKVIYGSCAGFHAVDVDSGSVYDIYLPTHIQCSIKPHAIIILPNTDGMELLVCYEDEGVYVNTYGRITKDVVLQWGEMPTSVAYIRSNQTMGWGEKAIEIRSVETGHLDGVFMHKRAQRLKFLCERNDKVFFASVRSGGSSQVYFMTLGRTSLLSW

On to `CCn1c(-c2nonc2N)nc2ccccc21`, for which the inhibition is 2.11% in test [1]; 1.05% in [2]; -0.82% in [3]; 0.03% in test [4]; 0.89% in test [5]; 3.75% in [6]. Moreover, the inhibition in test [7] was 6.72%; in test [8], -1.66%; in test [9], 7.51%; in [10] it was 2.42%; in test [11], 7.95%; in test [12], 0.55%. Moreover, the inhibition was 5.64% in test [13]; -0.58% in test [14]; 11.2% in [15]; 2.59% in test [16]; 6.5% in test [17]; 0.98% in test [18]. Moreover, the inhibition in test [19] stood at 3.67%; in [20], 4.69%.
For the molecule `CC(C)(CO)CNC(=O)c1ccc2c(c1)/C(=N/Nc1ccc(S(N)(=O)=O)cc1)C(=O)N2`, the inhibition in [1] was 15.6%; in test [2], 3.35%; in test [3] it was 31.2%; in test [4], 6.89%; in test [5] it was 41.5%; in [6], -0.15%. Besides, the inhibition in [7] was 3.21%; in [8], -1.38%; in test [9], 79.2%; in test [10], 11.9%; in test [11] it was 56.2%; in test [12] it was 0.26%. The inhibition in [13] was 21%; in test [14], 3.09%; in test [15], 43%; in test [16] it was -1.79%; in test [17] it was 4.55%; in test [18], 0.92%. For the same molecule, the inhibition in [19] worked out at 3.15%; in test [20], 0.68%.
As for `Nc1nc(-c2ccc(F)cc2)c(-c2ccc3ncccc3n2)s1`, the inhibition in [1] was determined as 4.77%; in [2], 4.19%; in [3] it was 3.45%; in [4] it was 3.72%; in test [5], 5.31%; in [6] it was 3.19%. Moreover, the inhibition in [7] is 6%; in test [8], -2.9%; in test [9], 7.77%; in test [10] it was 4.14%; in [11] it was 10.6%; in [12], 6.06%. In addition, the inhibition was 7.91% in test [13]; 2.74% in test [14]; -0.03% in test [15]; 5.75% in test [16]; 10.1% in test [17]; 2.4% in test [18]. Also, the results for the inhibition in test [19] and in [20] were 3.82% and 17.7%, respectively.
As to `Fc1cccc(COc2ccc(Nc3ncnc4sc(-c5ccco5)cc34)cc2Cl)c1`, the inhibition in test [1] was 0.66%; in test [2], 3.36%; in test [3], 3.82%; in [4], 3.74%; in [5] it was 3.88%; in [6], -1.45%. Further, the inhibition in test [7] was 3.65%; in [8], -2.62%; in [9] it was 6.39%; in test [10] it was 2.5%; in test [11], 3.83%; in [12], 3.38%. Further, the inhibition in test [13] is 6.89%; in test [14], 5.96%; in test [15], 7.59%; in test [16] it was 9.25%; in [17], 15%; in test [18], 1.99%. Further, the figures for the inhibition in test [19] and in [20] were 3.87% and 3.43%, respectively.
In the case of `CC(=O)Nc1cccc(C#Cc2cncnc2Nc2ccc(OCc3cccc(F)c3)c(Cl)c2)c1`, the inhibition in test [1] was -0.49%; in test [2], 0.63%; in test [3], 0.88%; in [4] it was -1.1%; in test [5] it was 1.69%; in test [6], 5.05%. Moreover, the inhibition was found to be 8.59% in [7]; 1.05% in test [8]; 7.9% in test [9]; 2.48% in [10]; 8.44% in [11]; 1.68% in test [12]. Further, the inhibition in [13] came out at 5.28%; in test [14], 2.09%; in test [15], 15.3%; in [16] it was 2.85%; in test [17], 4.01%; in test [18], 0.88%. In addition, the values for the inhibition in test [19] and in [20] were 1.54% and 2.7%, respectively.
In the case of `COc1ccc(-c2nn3ncccc3c2-c2ccnc(Nc3ccc4c(c3)OCCO4)n2)cc1`, the inhibition is 20.2% in test [1]; 1.61% in test [2]; 18.7% in test [3]; -1.55% in [4]; 6.72% in test [5]; -0.79% in test [6]. Further, the inhibition in test [7] was 3.19%; in test [8] it was -1.16%; in test [9] it was 11.6%; in [10], 18.5%; in test [11], 63.2%; in test [12] it was 3.61%. The inhibition turned out to be 17.4% in test [13]; 6.73% in test [14]; 46.8% in [15]; 11.2% in [16]; 55.1% in test [17]; 0.69% in test [18]. In addition, the results for the inhibition in [19] and in test [20] were 4.16% and 0.61%, respectively.
Take `CCn1c(-c2nonc2N)nc2c(C#CC(C)(C)O)ncc(OC3CCNCC3)c21`: the inhibition in test [1] is 3.24%; in test [2] it was 1.42%; in [3], 1.02%; in test [4], 2.31%; in test [5] it was -0.14%; in [6], 6.03%. The inhibition in [7] came out at 3.86%; in [8] it was 0.42%; in [9], 7.59%; in test [10], 4.24%; in test [11], 0.96%; in test [12], 2.65%. Besides, the inhibition was 1.85% in test [13]; 1.48% in [14]; 3.1% in test [15]; 3.27% in [16]; 11.2% in test [17]; 2.3% in [18]. Besides, the inhibition in [19] was found to be 3.12%; in [20], 2.72%.
